Values joined by “and” are separate entries in the source; they are usually repeats but may differ in a detail not shown here. Equal values may be shown once. For some assays here: Measured potencies and affinities stand elsewhere.
What was measured:
Set-up in all cases: scale not given: direction of the effect not stated beside the values
[1] = target: Protein translocase subunit SecA (Escherichia coli (strain K12)) (UniProt P10408); experiment: Assay to Identify E. coli SecA ATPase Inhibitors; format: functional; settings: 30 µM
[2] = target: T1, Ubiquitin-activating enzyme e1, putative (Leishmania donovani (strain BPK282A1)) (UniProt E9BSI1); experiment: Leishmania donovani Ubiquitin Activating Enzyme (LdE1); format: functional; settings: 30 µM
T1 sequence (whole entry): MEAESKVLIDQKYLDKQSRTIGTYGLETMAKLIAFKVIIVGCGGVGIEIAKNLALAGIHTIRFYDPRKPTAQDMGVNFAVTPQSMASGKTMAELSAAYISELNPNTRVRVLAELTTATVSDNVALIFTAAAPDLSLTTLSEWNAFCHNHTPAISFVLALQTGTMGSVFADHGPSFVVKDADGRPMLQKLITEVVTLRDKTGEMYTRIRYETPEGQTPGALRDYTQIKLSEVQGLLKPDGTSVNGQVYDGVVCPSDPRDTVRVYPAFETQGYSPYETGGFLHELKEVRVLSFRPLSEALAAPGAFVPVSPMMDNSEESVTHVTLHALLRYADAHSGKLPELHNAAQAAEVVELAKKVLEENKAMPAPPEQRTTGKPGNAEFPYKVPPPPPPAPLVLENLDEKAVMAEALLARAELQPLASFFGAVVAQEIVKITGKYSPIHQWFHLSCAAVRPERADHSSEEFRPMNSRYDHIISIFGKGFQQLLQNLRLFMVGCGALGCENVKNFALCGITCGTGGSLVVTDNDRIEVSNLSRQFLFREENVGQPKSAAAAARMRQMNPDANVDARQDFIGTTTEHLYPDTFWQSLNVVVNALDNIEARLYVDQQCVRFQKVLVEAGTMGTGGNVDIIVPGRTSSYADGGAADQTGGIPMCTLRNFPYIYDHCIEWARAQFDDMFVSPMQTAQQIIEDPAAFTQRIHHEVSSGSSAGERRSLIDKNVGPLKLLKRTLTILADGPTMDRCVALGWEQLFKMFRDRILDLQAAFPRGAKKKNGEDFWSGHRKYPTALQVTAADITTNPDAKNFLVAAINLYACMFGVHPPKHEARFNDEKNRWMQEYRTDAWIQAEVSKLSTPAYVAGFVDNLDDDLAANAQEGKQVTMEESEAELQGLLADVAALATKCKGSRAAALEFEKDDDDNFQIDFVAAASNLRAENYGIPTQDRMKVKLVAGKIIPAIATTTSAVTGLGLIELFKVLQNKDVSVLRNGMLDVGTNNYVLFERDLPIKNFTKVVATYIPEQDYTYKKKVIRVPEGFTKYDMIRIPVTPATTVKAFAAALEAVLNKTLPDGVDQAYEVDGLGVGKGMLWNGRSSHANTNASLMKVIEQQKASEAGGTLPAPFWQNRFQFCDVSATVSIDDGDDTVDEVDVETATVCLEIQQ

[3] = target: AMP-activated protein kinase, AMPK (Homo sapiens) (UniProt P54646+O43741+P54619+Q9UGJ0+Q9Y478+Q13131+Q9UGI9); experiment: AMP-dependent Kinase enzyme assay. An in vitro enzyme assay that detects ADP turnover that is directly proportional to AMPK activity. This uses naive AMPK that is activated during the assay with MK-8722; format: functional; settings: 30 µM
[4] = target: Sialic acid-binding Ig-like lectin 9 (Homo sapiens) (UniProt Q9Y336); experiment: Hs-Siglec9 ALPHAscreen SOP 20170721; settings: 10 µM
[5] = test system: Trypanosoma cruzi; experiment: Trypanosoma cruzi phosphomannomutase and mannose-1-phosphate guanylyltransferase assay; format: functional; settings: 10 µM
[6] = target: T2, Arginase-2, mitochondrial (Homo sapiens) (UniProt P78540); experiment: in vitro enzyme assay to detect the production of urea directly proportional to the activity of Arginase II; format: functional; settings: 33.3 µM; also: in the data most compounds retested in dose-response had high values
T2 sequence (whole entry): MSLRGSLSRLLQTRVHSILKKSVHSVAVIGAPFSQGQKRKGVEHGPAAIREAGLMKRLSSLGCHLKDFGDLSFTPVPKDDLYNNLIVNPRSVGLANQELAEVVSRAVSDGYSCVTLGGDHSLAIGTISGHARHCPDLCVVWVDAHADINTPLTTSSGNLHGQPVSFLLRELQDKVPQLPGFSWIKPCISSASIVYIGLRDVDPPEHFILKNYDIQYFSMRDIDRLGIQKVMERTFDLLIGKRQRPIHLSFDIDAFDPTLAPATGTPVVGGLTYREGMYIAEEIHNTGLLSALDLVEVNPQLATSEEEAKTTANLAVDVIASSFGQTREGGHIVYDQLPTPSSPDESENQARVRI

[7] = target: T3, Proteasome subunit beta (Trypanosoma cruzi) (UniProt O96673); experiment: Trypanosoma cruzi proteasome chymotrypsin-like activity (TcProtChymo) assay.; also: in the data most compounds retested in dose-response had high values; format: functional; settings: 9.37 µM
T3 sequence (whole entry): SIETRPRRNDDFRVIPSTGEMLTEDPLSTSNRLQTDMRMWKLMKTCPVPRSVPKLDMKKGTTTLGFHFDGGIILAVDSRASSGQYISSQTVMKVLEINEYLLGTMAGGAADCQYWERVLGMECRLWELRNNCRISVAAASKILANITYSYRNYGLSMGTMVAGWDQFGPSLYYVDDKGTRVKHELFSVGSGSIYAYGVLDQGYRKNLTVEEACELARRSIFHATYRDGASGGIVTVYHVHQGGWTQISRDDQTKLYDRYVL

[8] = test system: N/A; experiment: Trypanosoma cruzi proteasome luciferase counter-screen; format: functional; settings: 9.37 µM
[9] = species: Homo sapiens; experiment: To identify inhibition of the IFN signalling (Jak-Stat) pathway via expression of an eGFP reporter gene under the control of an IFN-stimulated response element (ISRE) containing MxA promoter.; format: functional; settings: 30 µM
[10] = target: T4, Tyrosyl-tRNA synthetase, putative (Trypanosoma cruzi (strain CL Brener)) (UniProt Q4DSP6); experiment: Trypanosoma cruzi tyrosyl tRNA synthetase (TcYRS) _High Tyrosine SOP; format: functional; settings: 30 µM; also: in the data most compounds retested in dose-response had high values
T4 sequence (whole entry): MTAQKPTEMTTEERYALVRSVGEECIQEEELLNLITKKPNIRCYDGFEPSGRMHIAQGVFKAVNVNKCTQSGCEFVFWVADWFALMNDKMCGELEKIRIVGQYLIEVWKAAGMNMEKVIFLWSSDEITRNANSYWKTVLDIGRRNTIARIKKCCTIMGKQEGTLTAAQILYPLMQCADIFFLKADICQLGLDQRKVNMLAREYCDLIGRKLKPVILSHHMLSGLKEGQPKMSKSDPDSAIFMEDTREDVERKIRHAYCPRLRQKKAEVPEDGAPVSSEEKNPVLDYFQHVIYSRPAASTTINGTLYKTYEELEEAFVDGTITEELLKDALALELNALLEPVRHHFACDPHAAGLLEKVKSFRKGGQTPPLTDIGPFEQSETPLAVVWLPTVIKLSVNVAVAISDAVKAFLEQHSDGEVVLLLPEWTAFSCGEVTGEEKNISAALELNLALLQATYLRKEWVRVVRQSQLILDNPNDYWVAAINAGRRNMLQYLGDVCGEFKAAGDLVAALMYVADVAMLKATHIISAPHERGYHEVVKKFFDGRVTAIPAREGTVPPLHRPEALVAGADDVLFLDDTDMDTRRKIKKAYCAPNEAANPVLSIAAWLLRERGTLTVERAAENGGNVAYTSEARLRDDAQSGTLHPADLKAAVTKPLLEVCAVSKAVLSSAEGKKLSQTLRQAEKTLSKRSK

[11] = target: T4, Tyrosyl-tRNA synthetase, putative (Trypanosoma cruzi (strain CL Brener)); experiment: Trypanosoma cruzi tyrosyl tRNA synthetase (TcYRS) SOP; format: functional; settings: 30 µM
[12] = target: Chromo domain-containing protein 1 (Saccharomyces cerevisiae (strain ATCC 204508 / S288c) (Baker's yeast)) (UniProt P32657); experiment: ScCHD-1 Enzyme Inhibition Assay; format: functional; settings: 30 µM; also: in the data most compounds retested in dose-response had high values
Chromo domain-containing protein 1 (Saccharomyces cerevisiae (strain ATCC 204508 / S288c) (Baker's yeast)), sequence (P32657 whole entry, the tested form may be a part): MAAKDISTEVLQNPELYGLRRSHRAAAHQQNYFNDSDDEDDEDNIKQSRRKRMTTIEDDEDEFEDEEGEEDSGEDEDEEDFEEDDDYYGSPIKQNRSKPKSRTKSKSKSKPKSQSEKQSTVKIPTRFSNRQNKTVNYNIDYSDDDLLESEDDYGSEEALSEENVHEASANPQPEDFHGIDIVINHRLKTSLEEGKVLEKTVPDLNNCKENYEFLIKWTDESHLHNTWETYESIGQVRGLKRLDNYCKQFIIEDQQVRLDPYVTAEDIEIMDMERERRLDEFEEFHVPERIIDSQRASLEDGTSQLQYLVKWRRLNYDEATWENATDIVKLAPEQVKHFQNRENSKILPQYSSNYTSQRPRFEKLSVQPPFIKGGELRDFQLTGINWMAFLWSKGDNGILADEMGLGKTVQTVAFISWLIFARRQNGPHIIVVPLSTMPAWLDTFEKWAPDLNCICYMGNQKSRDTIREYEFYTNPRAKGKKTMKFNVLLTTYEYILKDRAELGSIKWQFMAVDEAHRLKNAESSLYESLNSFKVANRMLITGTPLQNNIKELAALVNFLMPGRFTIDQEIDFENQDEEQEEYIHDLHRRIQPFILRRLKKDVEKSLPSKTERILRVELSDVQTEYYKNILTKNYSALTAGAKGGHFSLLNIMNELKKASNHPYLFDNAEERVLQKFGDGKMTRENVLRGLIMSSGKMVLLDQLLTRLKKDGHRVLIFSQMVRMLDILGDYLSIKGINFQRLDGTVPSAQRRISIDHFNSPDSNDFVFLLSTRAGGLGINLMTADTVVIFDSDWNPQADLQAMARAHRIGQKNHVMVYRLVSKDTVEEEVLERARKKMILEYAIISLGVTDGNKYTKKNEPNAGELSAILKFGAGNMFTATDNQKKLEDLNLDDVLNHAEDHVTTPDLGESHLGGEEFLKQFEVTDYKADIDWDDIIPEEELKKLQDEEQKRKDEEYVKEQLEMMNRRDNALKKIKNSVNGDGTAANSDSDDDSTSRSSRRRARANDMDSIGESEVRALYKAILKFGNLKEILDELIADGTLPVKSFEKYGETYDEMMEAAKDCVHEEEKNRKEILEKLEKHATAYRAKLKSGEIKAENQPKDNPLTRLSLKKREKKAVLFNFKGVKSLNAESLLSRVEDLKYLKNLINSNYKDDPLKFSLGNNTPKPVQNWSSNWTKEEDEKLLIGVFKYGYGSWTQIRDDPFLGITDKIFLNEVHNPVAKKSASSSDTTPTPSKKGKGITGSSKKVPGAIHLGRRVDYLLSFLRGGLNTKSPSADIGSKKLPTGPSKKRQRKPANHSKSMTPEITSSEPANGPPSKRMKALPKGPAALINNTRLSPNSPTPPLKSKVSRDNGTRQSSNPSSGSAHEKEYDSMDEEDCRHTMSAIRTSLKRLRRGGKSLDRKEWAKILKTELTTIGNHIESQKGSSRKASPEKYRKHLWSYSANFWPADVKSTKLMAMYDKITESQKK

Sialic acid-binding Ig-like lectin 9 (Homo sapiens), sequence (Q9Y336 whole entry): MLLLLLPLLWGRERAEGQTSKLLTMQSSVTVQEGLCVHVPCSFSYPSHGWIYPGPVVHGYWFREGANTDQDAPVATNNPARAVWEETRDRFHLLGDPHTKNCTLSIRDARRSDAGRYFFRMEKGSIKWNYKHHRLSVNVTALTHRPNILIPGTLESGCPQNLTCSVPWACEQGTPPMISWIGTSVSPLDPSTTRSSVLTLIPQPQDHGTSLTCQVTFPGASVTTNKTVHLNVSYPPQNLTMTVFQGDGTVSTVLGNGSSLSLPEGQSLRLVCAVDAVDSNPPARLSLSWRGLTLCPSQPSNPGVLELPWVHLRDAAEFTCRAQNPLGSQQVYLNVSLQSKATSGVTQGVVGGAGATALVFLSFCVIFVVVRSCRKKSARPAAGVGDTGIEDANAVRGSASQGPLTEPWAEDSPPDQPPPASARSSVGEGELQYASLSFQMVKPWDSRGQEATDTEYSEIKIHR
Protein translocase subunit SecA (Escherichia coli (strain K12)), sequence (P10408 whole entry): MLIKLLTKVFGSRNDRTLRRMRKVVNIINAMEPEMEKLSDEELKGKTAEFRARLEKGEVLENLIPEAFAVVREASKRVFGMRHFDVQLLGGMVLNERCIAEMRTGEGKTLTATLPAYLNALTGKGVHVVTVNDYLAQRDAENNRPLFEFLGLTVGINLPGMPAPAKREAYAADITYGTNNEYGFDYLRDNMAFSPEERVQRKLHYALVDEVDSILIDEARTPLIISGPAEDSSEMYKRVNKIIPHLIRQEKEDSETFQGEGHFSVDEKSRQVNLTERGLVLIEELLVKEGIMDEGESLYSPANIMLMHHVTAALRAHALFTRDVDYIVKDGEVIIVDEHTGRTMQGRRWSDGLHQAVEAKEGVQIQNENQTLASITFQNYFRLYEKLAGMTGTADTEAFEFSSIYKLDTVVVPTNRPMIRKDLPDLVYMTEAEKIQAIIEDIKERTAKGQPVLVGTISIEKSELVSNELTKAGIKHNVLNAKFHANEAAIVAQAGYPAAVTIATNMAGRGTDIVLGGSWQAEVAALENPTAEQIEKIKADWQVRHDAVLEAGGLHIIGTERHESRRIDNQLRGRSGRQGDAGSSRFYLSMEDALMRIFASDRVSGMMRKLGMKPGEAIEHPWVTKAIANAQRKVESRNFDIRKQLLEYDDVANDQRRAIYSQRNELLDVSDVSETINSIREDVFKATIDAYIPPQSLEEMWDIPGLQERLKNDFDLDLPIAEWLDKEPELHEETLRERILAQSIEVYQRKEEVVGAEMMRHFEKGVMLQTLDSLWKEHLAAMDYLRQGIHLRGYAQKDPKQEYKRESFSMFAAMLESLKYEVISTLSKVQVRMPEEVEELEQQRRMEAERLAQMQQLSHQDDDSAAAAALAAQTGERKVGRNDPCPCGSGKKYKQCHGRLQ

Row | SMILES | Percent Effect [1] [%] | Percent Effect [2] [%] | Percent Effect [3] [%] | Percent Effect [4] [%] | Percent Effect [5] [%] | Percent Effect [6] [%] | Percent Effect [7] | Percent Effect [8] | Percent Effect [9] [%] | Percent Effect [10] [%] | Percent Effect [11] [%] | Percent Effect [12] [%]
1 | CN1CCCC1c1ccc(C(=O)N2CCc3ccccc3C2)s1 (stereo not drawn) | -3.53 | -16.2 | 2.64 | -7.08 | -3.81 | -2.73 | 74.8% and 75.3% and 64.5% | 44.8% and 43.9% | 16.1 | 3.23 | -3.7 | 7.75
2 | Cc1ncc(CN(C)CC2CCCN2c2cccnn2)s1 (stereo not drawn) | -4.33 | 1.27 | -16.7 | 0.813 | 3.79 | -0.645 | 25.6% |  | 0.297 | 9.38 | 2.53 | -37.9
3 | Cc1cccc(CC(=O)NCCCOC(C)C)c1 | -0.872 | 18.2 | 0.619 | -8.05 | -3.75 | 0.712 | 9.8% |  | 27.8 | 9.71 | 19.5 | -7.62
4 | CC(C)Oc1ncnc2c1CCN(C(=O)c1cccn1C)CC2 | -3.69 | 13.3 | 9.51 | -7.87 | -4.53 | -3.03 | 11.2% |  | 9.21 | 2.13 | 8.97 | -0.243
5 | CNS(=O)(=O)c1ccc(CNC(=O)NCC2CCCO2)cc1 (stereo not drawn) | -5 | 13 | 16.9 | -9.06 | 1.67 | -2.74 | 12.8% |  | 14.9 | 0.952 | 18.8 | -17.3
6 | CN(C)c1ccc(CCNC(=O)C2CCC(=O)N(C3CCCC3)C2)cc1 (stereo not drawn) | -4.96 | 8 | 1.17 | 1.11 | -2.04 | 1.56 | 13.1% |  | 1.03 | 2.73 | 11.1 | -5.65
7 | O=C(NCCCn1cncn1)NCC(c1ccccc1)N1CCCC1 (stereo not drawn) | -4.8 | 2.6 | -5.77 | -8.15 | 5.58 | -2.32 | 14.6% |  | 6.64 | 3.81 | 2.35 | -23.6
8 | COc1cccc(-c2nc(C)c(C(=O)NC(CO)CCSC)s2)c1 (stereo not drawn) | -3.43 | 1.33 | 7.43 | 6.12 | -2.36 | -11.4 | 30.1% and 33.3% and 30.7% | 26.5% and 29.5% | 15.6 | 4.23 | 7.69 | -7.42
9 | COc1ccc(C(O)CNC(=O)Nc2cc(C)nn2C)cc1 (stereo not drawn) | -8.64 | 5.26 | 3.77 | -0.779 | -9.59 | -1.53 | 15.4% |  | 20.4 | -3.43 | -2.44 | -6.99
10 | CS(=O)(=O)NC[C@@H]1OC[C@H]2CN(C(=O)c3ccc[nH]3)CC[C@H]21 | -1.96 | -187 | 4.44 | 3.67 | -18.5 | -44.3 | 10.6% |  | -0.978 | -265 | -628 | -2.84
11 | Cc1ccc(NC(=O)N2CCN(Cc3noc(C4CC4)n3)CC2)cc1 | -10.7 | -1.27 | 5.38 | -5.9 | -3.38 | -4.09 | 10.1% |  | 10.8 | -1.04 | -5.06 | -24.6
12 | CNC(=O)CCNC(=O)c1cccc(Cn2nc(C)cc2C)c1 | -1.98 | 4.17 | 1.31 | 2.11 | 5.15 | -3.09 | 10.7% |  | 15.9 | 6.32 | 7.69 | -5.17
13 | O=C(NCc1ccncc1)N(Cc1ccccc1F)C1CC1 | -6.03 | 18.7 | -7.25 | 29.6 | 10.2 | 51 | 17.1% |  | 5.89 | 2.73 | 16.1 | -6.63
14 | O=C(NCc1cccs1)C1CN(C(=O)c2cccs2)CC12CCOCC2 (stereo not drawn) | -3.46 | 8 | 5.07 | 1.33 | 0.193 | -43.5 | 14.4% |  | -4.96 | 2.08 | -312 | -2.49
15 | CC(C)NC(=O)N1CCN(S(=O)(=O)C2CC2)CC2(CNC(=O)C2)C1 (stereo not drawn) | -6.38 | 18.2 | 0.68 | 2.04 | 4.63 | 0.645 | 7.66% |  | 9.81 | 2.12 | 11.5 | -5.37
16 | CCN1CCN(c2nc(C(C)C)nc3c(C)nn(CC)c23)CC1 | -8.3 | 0 | -2.21 | 5.36 | -1.28 | -5.52 | -0.832% |  | 1.81 | -2.15 | -48.1 | -0.207
17 | Cc1nc(N2CCOCC2)nc2c1CCN(Cc1cccnc1)CC2 | -2.77 | 0 | 0.954 | 7.94 | -3.28 | -56.8 | 3.08% |  | -25.6 | 7.29 | -2.5 | -17.8
18 | CCc1nc(C2CCCN2Cc2nnc(Cc3ccccc3)o2)no1 (stereo not drawn) | -3 | 0 | 2.23 | 3.12 | 8.52 | 1.9 | 5.25% |  | -2.79 | 1.91 | 2.35 | 4.27
19 | CN1CCN(CCCNC(=O)c2cc(Cl)c3c(c2)OCO3)CC1 | 0.405 | 9.72 | -11.6 | 9.36 | 3.6 | 10.6 | 27% |  | -22.6 | 3.16 | 15.4 | -2.83
20 | O=C([C@H]1C[C@H]2OCC[C@H]2N(C(=O)C2CCOCC2)C1)N1CCCCO1 | -5.69 | 13.3 | -3.93 | 1.16 | 1.93 | -50.4 | 2.73% |  | -17.9 | 9.38 | 22.5 | -6.17
21 | O=C(O)[C@]12CCCN(Cc3ccccc3)C[C@H]1CN(c1ncccn1)C2 | -4.2 | 5.33 | 7.47 | -4.2 | 0.386 | -39.2 | 9.91% |  | -24.8 | 4.17 | 12.5 | -8.27
